From PubChem
An excerpt weighted towards active compounds, which were near 6.3% of everything screened.
TGFb inhibitor: qHTS for Inhibitors of TGF-b; Potency, µM (top dose mostly 46.1 µM), most hits filed as inhibitors; AID 588855, 2011; 1.2% of 410,000 active; HepG2 CAGA-GFP TGF-b/SMAD3 reporter, GFP fluorescence, 18 h; TGF-beta stimulated, 500 pg/mL final; further: nearly all actives have a fitted effect of over 65% in size
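Inhibition was scored as loss of TGF-beta-induced (500 pg/mL final, 18 hours, 37 degrees C) GFP in HEPG2 cells carrying a CAGA-GFP reporter, in DMEM with 1% FBS. Well GFP was summed per cell; Activity was normalised to unstimulated and stimulated DMSO wells, then concentration-response fitting.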
VP16 counter: VP16 counterscreen qHTS for inhibitors of ROR gamma transcriptional activity | Drosophila S2 Gal4-VP16 UAS-luciferase, luminescence, 20 h | Potency, µM (doses to about 53.6 µM), actives largely listed as inhibitors | 3.5% of 310,000 active;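 further: Gal4-VP16 expression switched on by copper sulfate through the metallothionein promoter; nearly all actives have a fitted effect of over 50% in size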
ATXN2 expr inh: Primary qHTS for Inhibitors of ATXN expression; HEK-293 ATXN2-luciferase reporter, luminescence, 24 h; Potency, µM (doses to about 57 µM), actives largely listed as inhibitors; 0.72% of 360,000 active; further: nearly all actives have a fitted effect of over 55% in size
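ATXN2-luciferase reporter cells (luciferase flanked by upstream and downstream ATXN2 gene portions) were treated 24 h at 37 °C with compounds at up to 57 uM. SteadyGlo luminescence gave expression; GF-AFC fluorescence gave viability.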
RORg inh: qHTS for inhibitors of ROR gamma transcriptional activity. 5.4% of 310,000 active. Potency, µM (titrated, usually from 53.6 µM), usual class: inhibitors. Drosophila S2 Gal4-RORgamma UAS-luciferase reporter, 20 h; further: nearly all actives have a fitted effect of over 60% in size
Target sequence (P51450 whole entry, looked up, the tested form may be a part): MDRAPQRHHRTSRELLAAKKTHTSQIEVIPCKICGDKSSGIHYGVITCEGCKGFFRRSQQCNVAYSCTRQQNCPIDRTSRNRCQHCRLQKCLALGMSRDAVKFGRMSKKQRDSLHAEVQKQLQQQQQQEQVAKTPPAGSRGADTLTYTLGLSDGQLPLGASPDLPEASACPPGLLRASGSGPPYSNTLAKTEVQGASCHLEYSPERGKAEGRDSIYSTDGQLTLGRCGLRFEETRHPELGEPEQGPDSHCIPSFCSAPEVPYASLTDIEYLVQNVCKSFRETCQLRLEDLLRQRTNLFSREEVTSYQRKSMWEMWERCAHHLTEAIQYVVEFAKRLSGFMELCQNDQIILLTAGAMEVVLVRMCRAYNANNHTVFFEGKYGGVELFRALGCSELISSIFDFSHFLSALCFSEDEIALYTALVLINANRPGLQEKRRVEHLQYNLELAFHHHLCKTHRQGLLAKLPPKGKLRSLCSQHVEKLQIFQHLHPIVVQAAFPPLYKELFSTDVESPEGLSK
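Drosophila Schneider cells stably carrying a metallothionein-driven Gal4 DBD–ROR gamma fusion and a UAS-Photinus luciferase reporter were exposed to compound for 1 hr, then induced with copper sulfate (700 uM final) for 20 hr at ambient temperature before luminescence reading.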
S2 tox: Viability Counterscreen for Primary qHTS for Inhibitors of ATXN expression. S2 cells (HEK-293 line with an ATXN2-luciferase reporter) viability, CellTiter-Fluor protease fluorescence, 24 h. Potency, µM (highest dose often 56.7 µM), hits mostly cytotoxic. 0.49% of 400,000 active. AID 651635, 2014; further: nearly all actives have a fitted effect of over 40% in size
HepG2 tox-1: qHTS for Inhibitors of TGF-b: Cytotox Counterscreen; HepG2 CAGA-GFP viability, ATP luminescence, 18 h; 0.76% of 410,000 active; Potency, µM (highest dose often 46.1 µM), actives largely listed as cytotoxic
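CellTiter-Glo luminescence gave cytotoxicity after 18 hours at 37 degrees C. The cells were HepG2 CAGA-GFP in 1% FBS DMEM, stimulated with 500 pg/mL TGF-beta after compound addition. %Activity was normalised to no-cell wells (complete cell-killing) and DMSO (no toxicity), and curves were fitted and classified.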
TGFb confirm: qHTS for Inhibitors of TGF-b: Confirmation of Cherry Picks. 63% of 1,600 active. shares compounds with TGFb inhibitor. HepG2 CAGA-GFP TGF-b reporter, GFP fluorescence, 18 h; cells stimulated with TGF-beta, 500 pg/mL. AID 720534, 2013. Potency, µM (top dose mostly 46.1 µM), most hits filed as inhibitors; further: nearly all actives have a fitted effect of over 65% in size
HepG2 tox-2: qHTS for Inhibitors of TGF-b: Cytotox Counterscreen for Cherry Picks | shares compounds with TGFb inhibitor | HepG2 CAGA-GFP viability, ATP luminescence, 18 h; cells stimulated with TGF-beta, 500 pg/mL | Potency, µM (highest dose often 46.1 µM), hits mostly inhibitors | 27% of 1,600 active | AID 720535, 2013; further: nearly all actives have a fitted effect of over 70% in size
CCL64 TGFb inh: qHTS for Inhibitors of TGF-b: CCL64 Cells Orthogonal Assay for Cherry Picks; shares compounds with TGFb inhibitor; CCL64 CAGA-GFP reporter, TGF-b stimulated, GFP fluorescence, 18 h; Potency, µM (top dose mostly 46.1 µM), hits mostly inhibitors; 41% of 1,600 active; further: nearly all actives have a fitted effect of over 65% in size
COP TGFb inh: qHTS for Inhibitors of TGF-b: Hit Validation in HepG2 Cells using COP promoter. shares compounds with TGFb inhibitor. HepG2 COP-GFP TGF-b reporter, GFP fluorescence, 18 h; cells stimulated by added recombinant TGF-beta. Potency, µM (top dose mostly 46.1 µM), actives largely listed as inhibitors. 3% of 1,600 active. AID 720537, 2013; further: nearly all actives have a fitted effect of over 70% in size
SK-N-SH 3D tox: qHTS of pediatric cancer cell lines to identify multiple opportunities for drug repurposing: Orthogonal 3D viability screen for SK-N-SH cells | shares compounds with ATXN2 expr inh | Potency, µM (top dose mostly 30.7 µM), hits mostly inhibitors | SK-N-SH 3D spheroid viability, PI/Hoechst imaging, 72 h | 70% of 65 active
SJ-GBM2 3D tox: qHTS of pediatric cancer cell lines to identify multiple opportunities for drug repurposing: Orthogonal 3D viability screen for SJ-GBM2 cells; shares compounds with ATXN2 expr inh; SJ-GBM2 3D spheroid viability, PI/Hoechst imaging, 72 h; Potency, µM (series often up to 30.7 µM), most hits filed as inhibitors; 80% of 65 active
Daoy spheroid: qHTS of pediatric cancer cell lines to identify multiple opportunities for drug repurposing: Orthogonal 3D viability screen for Daoy cells; Potency, µM (doses to about 30.7 µM), actives largely listed as inhibitors; shares compounds with ATXN2 expr inh; AID 1347137, 2019; 50% of 65 active; Daoy 3D spheroid viability, PI/Hoechst imaging, 72 h
TC32 3D casp: qHTS of pediatric cancer cell lines to identify multiple opportunities for drug repurposing: Orthogonal 3D caspase screen for TC32 cells. Potency, µM (series often up to 30.7 µM), actives largely listed as inhibitors. shares compounds with ATXN2 expr inh. 30% of 65 active. TC32 3D spheroids, caspase-3/7 fluorescence imaging, 24 h
TC32 spheroid: qHTS of pediatric cancer cell lines to identify multiple opportunities for drug repurposing: Orthogonal 3D viability screen for TC32 cells; Potency, µM (doses to about 30.7 µM), usual class: inhibitors; AID 1347139, 2019; 60% of 65 active; TC32 3D spheroid viability, PI/Hoechst imaging, 72 h; shares compounds with ATXN2 expr inh
MG63 3D tox: qHTS of pediatric cancer cell lines to identify multiple opportunities for drug repurposing: Orthogonal 3D viability screen for MG 63 (6-TG R) cells | shares compounds with ATXN2 expr inh | MG-63 (6-TG R) 3D spheroid viability, PI/Hoechst imaging, 72 h | Potency, µM (titrated, usually from 30.7 µM), hits mostly inhibitors | 50% of 65 active | AID 1347140, 2019
RD spheroid: qHTS of pediatric cancer cell lines to identify multiple opportunities for drug repurposing: Orthogonal 3D viability screen for RD cells; Potency, µM (doses to about 30.7 µM), actives largely listed as inhibitors; 50% of 65 active; AID 1347141, 2019; RD rhabdomyosarcoma 3D spheroid viability, PI/Hoechst imaging, 72 h; shares compounds with ATXN2 expr inh
Numbers stand for hits; 0 = inactive; ? = inconclusive; - = no result given. The call rests on the fitted dose curve; in most records, active means well fitted curve in the direction sought with a large enough effect; inconclusive means small, poorly fitted or top-dose-only effect, or another doubt; inactive means no such curve, though single readings can be large; an effect the other way counts as inactive or inconclusive.

SMILES	TGFb inhibitor	VP16 counter	ATXN2 expr inh	RORg inh	S2 tox	HepG2 tox-1	TGFb confirm	HepG2 tox-2	CCL64 TGFb inh	COP TGFb inh	others
COc1cccc(-c2csc(NC3OC(=O)c4c3ccc(OC)c4OC)n2)c1 (configuration not stated)	11µM	?	0	0	?	0	21µM	0	?	0
COc1ccc(Br)cc1/C=N/NC(=O)c1ccc(COc2ccc3c(c2)CCC3)o1	0	0	0	0	0	0	-	-	-	-
COc1cccc2c1C(=O)c1c(O)c3c(c(O)c1C2=O)C[C@@](O)(C(=O)CO)C[C@@H]3O[C@H]1C[C@H](N)[C@H](O)[C@H](C)O1	3.5µM	5.6µM	0.32µM	3.5µM	4µM	0	0.16µM	0.52µM	1.3µM	0	SK-N-SH 3D tox=0.18µM;SJ-GBM2 3D tox=0.29µM;Daoy spheroid=2.9µM;TC32 3D casp=1µM;TC32 spheroid=0.32µM;MG63 3D tox=4.1µM;RD spheroid=2.6µM
O=C(COCc1cc(-c2cccs2)on1)NCc1ccc(F)cc1	?	-	-	-	-	0	-	-	-	-
Cc1sc(NC(=O)Cc2ccc3c(c2)OCO3)nc1-c1ccc2c(c1)CCN2C(=O)c1ccc(F)cc1	0	0	0	0	?	0	-	-	-	-
CN1C(=O)C2(NCCc3c2[nH]c2ccccc32)c2ccccc21 (configuration not stated)	?	0	0	0	0	0	-	-	-	-
O=C(Nc1ccc(N2CCN(c3ncccc3C(F)(F)F)CC2)nc1)c1cccs1	4µM	0	34µM	?	?	0	?	?	?	0
O=C(COC(=O)c1cc([N+](=O)[O-])ccc1N1CCOCC1)Nc1ccc(Cl)cc1	0	0	0	0	?	0	-	-	-	-
CC[C@@H]1C=C(C)C[C@H](C)C[C@H](OC)[C@H]2O[C@@](O)(C(=O)C(=O)N3CCCC[C@@H]3C(=O)O[C@H](C(C)=C[C@@H]3CC[C@H](Cl)[C@H](OC)C3)[C@H](C)[C@@H](O)CC1=O)[C@H](C)C[C@H]2OC	-	-	?	-	-	-	-	-	-	-	SK-N-SH 3D tox=16µM;SJ-GBM2 3D tox=2.3µM;Daoy spheroid=1.4µM;TC32 3D casp=0;TC32 spheroid=20µM;MG63 3D tox=3.6µM;RD spheroid=?
S=C(Nc1ccccc1)Nc1ccc(Br)cc1	?	?	-	?	0	0	-	-	-	-
Cc1cc(C(=O)CSc2nnc(-c3ccco3)o2)c(C)n1Cc1ccco1	0	0	0	0	0	0	-	-	-	-
COc1cc(C(C)=O)ccc1OCCCN1CCC(c2noc3cc(F)ccc23)CC1	-	-	0	-	0	-	-	-	-	-	SK-N-SH 3D tox=?;SJ-GBM2 3D tox=4.1µM;Daoy spheroid=16µM;TC32 3D casp=0;TC32 spheroid=0;MG63 3D tox=13µM;RD spheroid=14µM
COc1ccc2[nH]c3c(c2c1)CCN1C(=O)C(CC(=O)NCCC2=CCCCC2)C[C@H](C(=O)N(C(C)C)C(C)C)[C@@]31C (some centres not stated)	10µM	-	?	-	?	0	?	0	?	0
CCOc1ccccc1-n1c(CNc2ccc(F)cc2)nnc1SCC(=O)NCc1ccco1	8.9µM	0	0	?	?	0	?	0	0	0
C#CCCCC(=S)Nc1ccccc1	-	0	-	0	-	-	-	-	-	-
COc1cc2c(cc1OC)CN(C(=O)[C@H](C)N[C@@H](CCc1ccccc1)C(=O)O)[C@H](C(=O)O)C2	-	-	0	-	0	-	-	-	-	-
